Laboratory results published in PubChem BioAssay (NCATS).
Records with an inconclusive call do not appear. Values without a mark were called inactive. The source made the active and inactive calls. Calls come from the whole dose curve; as a rule, active = well fitted inhibition curve with a large enough effect; inconclusive = small, poorly fitted or top-dose-only effect; inactive = flat fitted curve, though single readings scatter.

Each compound was assayed on CRL-7250 (assay: Cytotoxic Profiling of Annotated Libraries Using Quantitative High-Throughput Screening (AID 1296008; note: nearly all actives have a fitted effect of over 60% in size)). Settings: Five cell lines viability, CellTiter-Glo ATP luminescence, 48-72 h; max response: hits give low values.
How it was run: (§1)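 Cells exposed to compounds for 48 or 72 hr at 37 degrees Celsius. Viability read as ATP-coupled luminescence with CellTiter-Glo after 10 min at room temperature.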
% is set by controls: 0 for no effect and ±100 for the full control effect; potency is the fitted concentration of half-maximal effect.

SMILES	max response	outcome
N=C(N)c1ccc(OCCCOc2ccc(C(=N)N)cc2)cc1	2.23%	–
O=C(OCC(COC(=O)c1cccnc1)(COC(=O)c1cccnc1)COC(=O)c1cccnc1)c1cccnc1	–	inactive
O=C(O)c1ccccc1Nc1cc(Cl)ccc1C(=O)O	2.83%	–
CCO[C@H](Cc1ccc(OCCc2ccc(OS(C)(=O)=O)cc2)cc1)C(=O)O	-4.09%	–
C=CC[N+]1([C@H]2C[C@H]3[C@@H]4CC[C@H]5C[C@H](OC(C)=O)[C@@H](N6CCCCC6)C[C@]5(C)[C@H]4CC[C@]3(C)[C@H]2OC(=O)CC)CCCCC1	-0.558%	–
CC(CCc1ccc2c(c1)OCO2)NN (stereo not drawn)	-8.5%	–
C[C@@]12CCC[C@H]1[C@@H]1CC[C@H]3C[C@@H](O)CC[C@]3(C)[C@H]1CC2	2.58%	–
Nc1c[n+](N2CCOCC2)no1	–	inactive
CC(C(=O)O)c1ccc(/C=C2\CCCCC2=O)cc1 (stereo not drawn)	1.18%	–
O=C(CCCCC(=O)Nc1c(I)cc(I)c(C(=O)O)c1I)Nc1c(I)cc(I)c(C(=O)O)c1I	2.98%	–
NC(=O)COCCN1CCN(C(c2ccccc2)c2ccc(Cl)cc2)CC1 (stereo not drawn)	0.918%	–
C1=CC2C3C=CC(C3)C2C1 (stereo not drawn)	–	inactive
CCOC(=O)OCC/C(SC(=O)OCC)=C(\C)N(C=O)Cc1cnc(C)nc1N	-3.12%	–
COc1cc(NS(=O)(=O)c2ccc(N)cc2)nc(C)n1	-6.73%	–
CCC(C(=O)NC(=O)NC(C)=O)c1ccccc1 (stereo not drawn)	2.16%	–
O=P(O)(O)OCC(O)CO (stereo not drawn)	-2.69%	–
CC(=O)OCC(=O)[C@@]1(O)CCC2C3CCC4=CC(=O)CC[C@]4(C)C3[C@@H](O)C[C@@]21C (stereo partly drawn)	–	inactive
Cc1ncc(CO)c(CO)c1O	1.45%	–
C[N+]1(CC2COC(c3ccccc3)(c3ccccc3)O2)CCCCC1 (stereo not drawn)	1.41%	–
CN1C(=O)c2ccccc2C1=O	3.83%	–

SMILES	max response	outcome
Cc1ccc(O)cc1	-3.08%	–
CC1(C)S[C@@H]2[C@H](NC(=O)C(c3ccccc3)S(=O)(=O)O)C(=O)N2[C@H]1C(=O)O (stereo partly drawn)	1.53%	–
Cc1nc([N+](=O)[O-])cn1-c1ccc([N+](=O)[O-])cc1	1.02%	–
OCCCc1ccccc1	-10.6%	–
CN1C(CSCC(F)(F)F)Nc2cc(Cl)c(S(N)(=O)=O)cc2S1(=O)=O (stereo not drawn)	-17.8%	–
Cc1ccccc1N1CCN(CCc2nnc3n2CCCC3)CC1	-7.88%	–
O=C(O)c1[nH]n(-c2ccc(S(=O)(=O)O)cc2)c(=O)c1N=Nc1ccc(S(=O)(=O)O)cc1	0.833%	–
C[N+](C)(CCOc1ccccc1)Cc1cccs1	-3.68%	–
CC(=O)CC/C=C(\C)CC/C=C(\C)CC/C=C(\C)CCC=C(C)C	–	inactive
CCCCC(CC)COC(=O)c1ccccc1C(=O)O (stereo not drawn)	-9.5%	–
CC(=O)OCC[N+](C)(C)C	-0.18%	–
CCOc1ccc(NS(=O)(=O)c2ccc(N)cc2)nn1	2.59%	–
CC(C)C(C)(C)C(C)(C)C(C)(C)S	-4.15%	–
C=CCOc1cc(Cl)ccc1C(=O)NCCN(CC)CC	-3.78%	–
Cn1cc(S(C)=O)c(=O)c2ccc(F)cc21 (stereo not drawn)	-2.16%	–
Nc1nnnn1-c1ccccc1	-0.0528%	–
OC[C@]1(O)OC[C@@H](O)[C@H](O)[C@@H]1O	-7.2%	–
O=C(O)Cc1ccc(OCCNC[C@H](O)c2ccccc2)cc1	–	inactive
O=C(O)c1ccccc1S	-0.928%	–

What follows are compounds tested on HEK293 in the same assay as above. Settings: Five cell lines viability, CellTiter-Glo ATP luminescence, 48-72 h; max response: hits give low values.
How it was run: as §1

SMILES	Potency	max response	outcome
N=C(N)c1ccc(OCCCOc2ccc(C(=N)N)cc2)cc1	7.5 µM (active)	–	–
O=C(OCC(COC(=O)c1cccnc1)(COC(=O)c1cccnc1)COC(=O)c1cccnc1)c1cccnc1	–	-3.93%	–
O=C(O)c1ccccc1Nc1cc(Cl)ccc1C(=O)O	–	-2.68%	–
CCO[C@H](Cc1ccc(OCCc2ccc(OS(C)(=O)=O)cc2)cc1)C(=O)O	–	-6.35%	–
C=CC[N+]1([C@H]2C[C@H]3[C@@H]4CC[C@H]5C[C@H](OC(C)=O)[C@@H](N6CCCCC6)C[C@]5(C)[C@H]4CC[C@]3(C)[C@H]2OC(=O)CC)CCCCC1	–	0.459%	–
CC(CCc1ccc2c(c1)OCO2)NN (stereo not drawn)	–	–	inactive
C[C@@]12CCC[C@H]1[C@@H]1CC[C@H]3C[C@@H](O)CC[C@]3(C)[C@H]1CC2	–	–	inactive
Nc1c[n+](N2CCOCC2)no1	–	–	inactive
CC(C(=O)O)c1ccc(/C=C2\CCCCC2=O)cc1 (stereo not drawn)	–	-12.2%	–
O=C(CCCCC(=O)Nc1c(I)cc(I)c(C(=O)O)c1I)Nc1c(I)cc(I)c(C(=O)O)c1I	–	–	inactive
NC(=O)COCCN1CCN(C(c2ccccc2)c2ccc(Cl)cc2)CC1 (stereo not drawn)	–	1.14%	–
C1=CC2C3C=CC(C3)C2C1 (stereo not drawn)	–	–	inactive
CCOC(=O)OCC/C(SC(=O)OCC)=C(\C)N(C=O)Cc1cnc(C)nc1N	–	-0.945%	–
COc1cc(NS(=O)(=O)c2ccc(N)cc2)nc(C)n1	–	–	inactive
CCC(C(=O)NC(=O)NC(C)=O)c1ccccc1 (stereo not drawn)	–	-0.744%	–
O=P(O)(O)OCC(O)CO (stereo not drawn)	–	-2.36%	–
CC(=O)OCC(=O)[C@@]1(O)CCC2C3CCC4=CC(=O)CC[C@]4(C)C3[C@@H](O)C[C@@]21C (stereo partly drawn)	–	2.9%	–
Cc1ncc(CO)c(CO)c1O	–	4.28%	–
C[N+]1(CC2COC(c3ccccc3)(c3ccccc3)O2)CCCCC1 (stereo not drawn)	10 µM (active)	–	–
CN1C(=O)c2ccccc2C1=O	–	-4.39%	–

SMILES	Potency	max response	outcome
Cc1ccc(O)cc1	–	0.45%	–
CC1(C)S[C@@H]2[C@H](NC(=O)C(c3ccccc3)S(=O)(=O)O)C(=O)N2[C@H]1C(=O)O (stereo partly drawn)	–	-0.254%	–
Cc1nc([N+](=O)[O-])cn1-c1ccc([N+](=O)[O-])cc1	–	0.842%	–
OCCCc1ccccc1	–	-4.71%	–
CN1C(CSCC(F)(F)F)Nc2cc(Cl)c(S(N)(=O)=O)cc2S1(=O)=O (stereo not drawn)	–	1.71%	–
Cc1ccccc1N1CCN(CCc2nnc3n2CCCC3)CC1	–	–	inactive
O=C(O)c1[nH]n(-c2ccc(S(=O)(=O)O)cc2)c(=O)c1N=Nc1ccc(S(=O)(=O)O)cc1	–	1.51%	–
C[N+](C)(CCOc1ccccc1)Cc1cccs1	–	-16.4%	–
CC(=O)CC/C=C(\C)CC/C=C(\C)CC/C=C(\C)CCC=C(C)C	–	–	inactive
CCCCC(CC)COC(=O)c1ccccc1C(=O)O (stereo not drawn)	–	–	inactive
CC(=O)OCC[N+](C)(C)C	–	–	inactive
CCOc1ccc(NS(=O)(=O)c2ccc(N)cc2)nn1	–	–	inactive
CC(C)C(C)(C)C(C)(C)C(C)(C)S	–	-4.55%	–
C=CCOc1cc(Cl)ccc1C(=O)NCCN(CC)CC	–	-33.1%	–
Cn1cc(S(C)=O)c(=O)c2ccc(F)cc21 (stereo not drawn)	–	-2.1%	–
Nc1nnnn1-c1ccccc1	–	-1.05%	–
OC[C@]1(O)OC[C@@H](O)[C@H](O)[C@@H]1O	–	–	inactive
O=C(O)Cc1ccc(OCCNC[C@H](O)c2ccccc2)cc1	–	-3.07%	–
O=C(O)c1ccccc1S	–	0.0683%	–
